From paper PMC10812921, “Transcriptional Coactivator BOB1 (OBF1, OCA-B) Modulates the Specificity of DNA Recognition by the POU-Domain Factors OCT1 and OCT2 in a Monomeric Configuration” come the findings set out here.

The target of one test is POU1 (OCT1 POU domain) (human, UniProt P14859 260-458). Put plainly: EMSA-SELEX-seq; no BOB1; 20 mM Tris-HCl pH 7.6, 140 mM NaCl, 10% glycerol, 0.5 mM EDTA, 0.05% Triton X-100, 0.1 mg/mL BSA, 0.1 mg/mL poly(dI-dC), 5 mM DTT, room temperature, 20 min; high values mean tight binding. As to conditions: protein: recombinant; dsDNA, one strand shown. The gist of the method:
(§1)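 With or without 28 ng coactivator protein, 30 ng of tagged POU-domain protein was combined with 300 ng of a PCR-amplified double-stranded random 35-nt library in 20 μL Tris–HCl pH 7.6 binding buffer for 20 min at RT. The protein came from E. coli BL21 and had been purified under denaturing conditions and renatured. Four rounds of cutting complex bands from native 6% PAGE, elution and PCR amplification preceded Illumina sequencing. The binding preference figure is the percentage of sequenced 8-mers matching a motif pattern.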
For orientation: Mobility shift assays separate free from complexed probe on a gel.

A further test deals with T1, POU2 (OCT2 POU domain) (human, UniProt P09086 175-386).
T1 sequence: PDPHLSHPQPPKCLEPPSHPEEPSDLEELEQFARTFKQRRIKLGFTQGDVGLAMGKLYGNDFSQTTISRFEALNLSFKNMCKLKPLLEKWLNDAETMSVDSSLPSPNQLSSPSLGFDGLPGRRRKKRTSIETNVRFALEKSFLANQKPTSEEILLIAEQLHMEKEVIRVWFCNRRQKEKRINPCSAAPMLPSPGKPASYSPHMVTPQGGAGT
Described as above. The following applies: protein: recombinant; dsDNA, one strand shown. A digest of the protocol: as §1

The target of test [1] is POU1 (OCT1 POU domain);BOB1 (OBF1, OCA-B) (human;human, UniProt P14859;Q16633 260-458;1-256, |). Put plainly: EMSA-SELEX-seq; with BOB1 (ternary complex band); 20 mM Tris-HCl pH 7.6, 140 mM NaCl, 10% glycerol, 0.5 mM EDTA, 0.05% Triton X-100, 0.1 mg/mL BSA, 0.1 mg/mL poly(dI-dC), 5 mM DTT, room temperature, 20 min; high values mean tight binding. The following applies: protein: recombinant;recombinant; copies: 1;1; dsDNA, one strand shown. A digest of the protocol: as §1

Test [2] deals with T2, POU2 (OCT2 POU domain);BOB1 (OBF1, OCA-B) (human;human, UniProt P09086;Q16633 175-386;1-256, |).
T2 sequence 1: T1 sequence
T2 sequence 2: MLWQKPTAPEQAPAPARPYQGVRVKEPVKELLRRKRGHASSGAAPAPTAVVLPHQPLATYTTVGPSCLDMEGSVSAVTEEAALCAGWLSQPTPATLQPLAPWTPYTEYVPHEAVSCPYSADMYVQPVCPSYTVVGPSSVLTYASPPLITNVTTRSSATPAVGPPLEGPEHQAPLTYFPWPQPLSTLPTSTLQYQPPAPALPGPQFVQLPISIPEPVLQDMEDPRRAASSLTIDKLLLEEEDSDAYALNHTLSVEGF
The test is described as above. The following applies: protein: recombinant;recombinant; copies: 1;1; dsDNA, one strand shown. A digest of the protocol: as §1

Sequence of POU1 (OCT1 POU domain) (P14859 260-458): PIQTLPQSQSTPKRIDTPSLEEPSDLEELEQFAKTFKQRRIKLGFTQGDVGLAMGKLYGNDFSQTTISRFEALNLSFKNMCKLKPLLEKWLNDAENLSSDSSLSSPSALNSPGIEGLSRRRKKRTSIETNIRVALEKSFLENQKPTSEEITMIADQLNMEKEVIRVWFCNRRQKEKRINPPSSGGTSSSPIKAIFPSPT

In the case of ACCGGAAC, the binding signal with POU1 (OCT1 POU domain) is 0.0137 % of ANNNNAAN 8-mers; with POU2 (OCT2 POU domain), 0.0138 % of ANNNNAAN 8-mers; in test [1], 0.0133 % of ANNNNAAN 8-mers; in test [2], 0.0124 % of ANNNNAAN 8-mers.

As for AAGAGAAA, the binding signal is 0.0511 % of ANNNNAAN 8-mers with POU1 (OCT1 POU domain), 0.0621 % of ANNNNAAN 8-mers with POU2 (OCT2 POU domain), 0.0531 % of ANNNNAAN 8-mers in test [1] and 0.038 % of ANNNNAAN 8-mers in test [2].

In the case of ATGCGAAC, the binding signal in the test with POU1 (OCT1 POU domain) was 0.04 % of ANNNNAAN 8-mers; with POU2 (OCT2 POU domain), 0.0357 % of ANNNNAAN 8-mers; in test [1], 0.0386 % of ANNNNAAN 8-mers; in test [2], 0.0347 % of ANNNNAAN 8-mers.

With ACCTCAAT, the binding signal in the test with POU1 (OCT1 POU domain) is 0.0202 % of ANNNNAAN 8-mers; with POU2 (OCT2 POU domain), 0.0196 % of ANNNNAAN 8-mers; in test [1], 0.025 % of ANNNNAAN 8-mers; in test [2] it was 0.0289 % of ANNNNAAN 8-mers.

For the sequence AGTTTAAG, the binding signal was 0.05 % of ANNNNAAN 8-mers in the test with POU1 (OCT1 POU domain), 0.0656 % of ANNNNAAN 8-mers in the test with POU2 (OCT2 POU domain), 0.0519 % of ANNNNAAN 8-mers in test [1] and 0.0504 % of ANNNNAAN 8-mers in test [2].

Regarding ATCGCAAG, the binding signal with POU1 (OCT1 POU domain) was 0.0179 % of ANNNNAAN 8-mers; with POU2 (OCT2 POU domain) it was 0.0219 % of ANNNNAAN 8-mers; in test [1] it was 0.023 % of ANNNNAAN 8-mers; in test [2], 0.0206 % of ANNNNAAN 8-mers.

For AATGAAAT, the binding signal is 0.139 % of ANNNNAAN 8-mers with POU1 (OCT1 POU domain), 0.157 % of ANNNNAAN 8-mers in the test with POU2 (OCT2 POU domain), 0.14 % of ANNNNAAN 8-mers in test [1] and 0.121 % of ANNNNAAN 8-mers in test [2].

Regarding AAAGGAAG, the binding signal with POU1 (OCT1 POU domain) is 0.0561 % of ANNNNAAN 8-mers; with POU2 (OCT2 POU domain), 0.061 % of ANNNNAAN 8-mers; in test [1], 0.0675 % of ANNNNAAN 8-mers; in test [2], 0.0702 % of ANNNNAAN 8-mers.

Regarding ACACTAAT, the binding signal in the test with POU1 (OCT1 POU domain) is 0.0568 % of ANNNNAAN 8-mers; with POU2 (OCT2 POU domain), 0.0811 % of ANNNNAAN 8-mers; in test [1], 0.0316 % of ANNNNAAN 8-mers; in test [2], 0.0438 % of ANNNNAAN 8-mers.

With AACATAAA, the binding signal is 0.101 % of ANNNNAAN 8-mers in the test with POU1 (OCT1 POU domain), 0.125 % of ANNNNAAN 8-mers with POU2 (OCT2 POU domain), 0.0527 % of ANNNNAAN 8-mers in test [1] and 0.0627 % of ANNNNAAN 8-mers in test [2].

Regarding AGTTAAAC, the binding signal was 0.0461 % of ANNNNAAN 8-mers in the test with POU1 (OCT1 POU domain), 0.0593 % of ANNNNAAN 8-mers in the test with POU2 (OCT2 POU domain), 0.0499 % of ANNNNAAN 8-mers in test [1] and 0.0553 % of ANNNNAAN 8-mers in test [2].

With AGCCCAAT, the binding signal with POU1 (OCT1 POU domain) was 0.0168 % of ANNNNAAN 8-mers; in the test with POU2 (OCT2 POU domain), 0.019 % of ANNNNAAN 8-mers; in test [1], 0.0226 % of ANNNNAAN 8-mers; in test [2], 0.0231 % of ANNNNAAN 8-mers.

AGTAAAAA: the binding signal with POU1 (OCT1 POU domain) was 0.0911 % of ANNNNAAN 8-mers; with POU2 (OCT2 POU domain) it was 0.0679 % of ANNNNAAN 8-mers; in test [1], 0.103 % of ANNNNAAN 8-mers; in test [2] it was 0.0578 % of ANNNNAAN 8-mers.

As to AGCTGAAT, the binding signal with POU1 (OCT1 POU domain) is 0.0561 % of ANNNNAAN 8-mers; in the test with POU2 (OCT2 POU domain) it was 0.0725 % of ANNNNAAN 8-mers; in test [1], 0.0492 % of ANNNNAAN 8-mers; in test [2], 0.0471 % of ANNNNAAN 8-mers.

As for AGCTAAAA, the binding signal in the test with POU1 (OCT1 POU domain) was 0.0282 % of ANNNNAAN 8-mers; with POU2 (OCT2 POU domain), 0.038 % of ANNNNAAN 8-mers; in test [1], 0.0425 % of ANNNNAAN 8-mers; in test [2] it was 0.0338 % of ANNNNAAN 8-mers.

As to ATCTAAAT, the binding signal in the test with POU1 (OCT1 POU domain) was 0.172 % of ANNNNAAN 8-mers; with POU2 (OCT2 POU domain) it was 0.227 % of ANNNNAAN 8-mers; in test [1] it was 0.123 % of ANNNNAAN 8-mers; in test [2], 0.123 % of ANNNNAAN 8-mers.

AAAATAAC: the binding signal with POU1 (OCT1 POU domain) is 0.0782 % of ANNNNAAN 8-mers; with POU2 (OCT2 POU domain), 0.0696 % of ANNNNAAN 8-mers; in test [1] it was 0.0816 % of ANNNNAAN 8-mers; in test [2], 0.0735 % of ANNNNAAN 8-mers.

For AGACTAAC, the binding signal in the test with POU1 (OCT1 POU domain) was 0.0153 % of ANNNNAAN 8-mers; in the test with POU2 (OCT2 POU domain), 0.0207 % of ANNNNAAN 8-mers; in test [1], 0.0156 % of ANNNNAAN 8-mers; in test [2], 0.0198 % of ANNNNAAN 8-mers.

On to ATAAAAAT, for which the binding signal is 0.131 % of ANNNNAAN 8-mers with POU1 (OCT1 POU domain), 0.125 % of ANNNNAAN 8-mers with POU2 (OCT2 POU domain), 0.114 % of ANNNNAAN 8-mers in test [1] and 0.09 % of ANNNNAAN 8-mers in test [2].

With ATAAGAAA, the binding signal was 0.1 % of ANNNNAAN 8-mers with POU1 (OCT1 POU domain), 0.0955 % of ANNNNAAN 8-mers in the test with POU2 (OCT2 POU domain), 0.118 % of ANNNNAAN 8-mers in test [1] and 0.0826 % of ANNNNAAN 8-mers in test [2].

Take ATCCAAAT: the binding signal in the test with POU1 (OCT1 POU domain) was 0.131 % of ANNNNAAN 8-mers; with POU2 (OCT2 POU domain), 0.11 % of ANNNNAAN 8-mers; in test [1] it was 0.209 % of ANNNNAAN 8-mers; in test [2] it was 0.133 % of ANNNNAAN 8-mers.

In the case of AGATTAAA, the binding signal with POU1 (OCT1 POU domain) is 0.105 % of ANNNNAAN 8-mers; with POU2 (OCT2 POU domain), 0.11 % of ANNNNAAN 8-mers; in test [1] it was 0.0648 % of ANNNNAAN 8-mers; in test [2] it was 0.071 % of ANNNNAAN 8-mers.

Consider AGGACAAT, for which the binding signal was 0.042 % of ANNNNAAN 8-mers with POU1 (OCT1 POU domain), 0.0345 % of ANNNNAAN 8-mers with POU2 (OCT2 POU domain), 0.0496 % of ANNNNAAN 8-mers in test [1] and 0.0421 % of ANNNNAAN 8-mers in test [2].

As to AGGCCAAG, the binding signal with POU1 (OCT1 POU domain) is 0.0271 % of ANNNNAAN 8-mers; with POU2 (OCT2 POU domain) it was 0.0334 % of ANNNNAAN 8-mers; in test [1], 0.0312 % of ANNNNAAN 8-mers; in test [2] it was 0.0264 % of ANNNNAAN 8-mers.

For ATGCTAAT, the binding signal in the test with POU1 (OCT1 POU domain) is 1.85 % of ANNNNAAN 8-mers; with POU2 (OCT2 POU domain), 1.82 % of ANNNNAAN 8-mers; in test [1], 0.249 % of ANNNNAAN 8-mers; in test [2], 0.283 % of ANNNNAAN 8-mers.

Regarding ATGGGAAA, the binding signal in the test with POU1 (OCT1 POU domain) was 0.098 % of ANNNNAAN 8-mers; in the test with POU2 (OCT2 POU domain), 0.1 % of ANNNNAAN 8-mers; in test [1] it was 0.118 % of ANNNNAAN 8-mers; in test [2], 0.0784 % of ANNNNAAN 8-mers.

For AAGGAAAG, the binding signal was 0.0576 % of ANNNNAAN 8-mers in the test with POU1 (OCT1 POU domain), 0.0524 % of ANNNNAAN 8-mers with POU2 (OCT2 POU domain), 0.0792 % of ANNNNAAN 8-mers in test [1] and 0.0644 % of ANNNNAAN 8-mers in test [2].

In the case of AACTAAAC, the binding signal was 0.0225 % of ANNNNAAN 8-mers with POU1 (OCT1 POU domain), 0.0299 % of ANNNNAAN 8-mers with POU2 (OCT2 POU domain), 0.0289 % of ANNNNAAN 8-mers in test [1] and 0.0264 % of ANNNNAAN 8-mers in test [2].

Take AAGGCAAT: the binding signal with POU1 (OCT1 POU domain) was 0.0519 % of ANNNNAAN 8-mers; in the test with POU2 (OCT2 POU domain), 0.0489 % of ANNNNAAN 8-mers; in test [1] it was 0.057 % of ANNNNAAN 8-mers; in test [2] it was 0.0495 % of ANNNNAAN 8-mers.
